Drawing on PubChem BioAssay (NCI), this text covers growth for seven molecules.

The structures appear in SMILES notation. Compounds without any hit were thinned out: in the full panel of roughly 83,000, 20% have a hit.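 96-well plates, one dose, 48 hours. Percent growth reported; active if below 10.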 Calls of active or inactive are those of the source.

Among the test systems are NCI-H23 lung; NCI-H226 lung; NCI-H322M lung; HOP-62 NSCLC; NCI-H460 lung; HOP-92 NSCLC; NCI-H522 lung; A549/ATCC NSCLC; 786-0 renal; COLO 205 colon; DU-145 prostate; K-562 leukemia; MALME-3M melanoma; MDA-MB-231 breast; RXF 393 renal; SF-268 CNS; SF-295 CNS; SF-539 CNS; UACC-257 melanoma; M14 melanoma.
Common to all, as to assay: NCI-60 one-dose screen, 48 h (100 = growth as untreated, 0 = no growth, -100 = all killed)
Common to all, as to settings: 10 µM unless noted

For the molecule `CN(CCSSCCN1CCOCC1)C(=O)Oc1cc2c(c3ccccc13)[C@H](CCl)CN2C(=O)c1cc2cc(OCCCN3CCC3)ccc2[nH]1`, the growth with NCI-H23 lung was -67.5% (active); in the assay with NCI-H226 lung, -11.7% (active); in the assay with NCI-H322M lung it was -3.1% (active); in the assay with HOP-62 NSCLC it was -64.7% (active); in the assay on NCI-H460 lung, -23.3% (active); in the assay on HOP-92 NSCLC, -14.1% (active). Further, the growth with NCI-H522 lung is -66.4% (active); with A549/ATCC NSCLC, -45.8% (active); with 786-0 renal it was -35% (active); in the assay with COLO 205 colon, -74% (active); in the assay with DU-145 prostate, -70.8% (active); in the assay with K-562 leukemia, -34.6% (active). In addition, the growth is -79.5% (active) in the assay on MALME-3M melanoma; -23.7% (active) in the assay with MDA-MB-231 breast; -77.4% (active) in the assay with RXF 393 renal; 3.42% (active) in the assay on SF-268 CNS; 1.02% (active) in the assay on SF-295 CNS; -86.2% (active) with SF-539 CNS. Further, the growth in the assay with UACC-257 melanoma was -17.1% (active); in the assay with M14 melanoma, -72.5% (active).
As for `O=C(CSc1nnc(-c2ccc(-c3nc4ccccc4[nH]3)cc2)o1)Nc1ccccc1`, the growth in the assay on NCI-H23 lung was 63.1% (inactive); in the assay with NCI-H226 lung it was 76.1% (inactive); with NCI-H322M lung it was 84.4% (inactive); in the assay on HOP-62 NSCLC, 63.2% (inactive); in the assay with NCI-H460 lung, 12% (inactive); in the assay with HOP-92 NSCLC it was 54.1% (inactive). Further, the growth with NCI-H522 lung was 78% (inactive); in the assay with A549/ATCC NSCLC it was 51.8% (inactive); with 786-0 renal it was 22% (inactive); with COLO 205 colon, 118% (inactive); with DU-145 prostate, 4.85% (active); in the assay with K-562 leukemia it was 33.1% (inactive). The growth in the assay on MALME-3M melanoma is 93.3% (inactive); in the assay on MDA-MB-231 breast it was -14.5% (active); in the assay on RXF 393 renal it was -1.42% (active); with SF-268 CNS, 45.7% (inactive); in the assay on SF-295 CNS, 94.2% (inactive); with SF-539 CNS, 46.7% (inactive). Further, the figures for the growth in the assay with UACC-257 melanoma and with M14 melanoma were 103% (inactive) and 60.3% (inactive), respectively.
`C[C@H]1[C@@H](CC(=O)N[C@@H](Cc2coc3ccccc23)B(O)O)O[C@@H]2OC3(C)CC[C@H]4[C@H](C)CC[C@@H]1[C@@]24O3`: the growth in the assay with NCI-H23 lung is 18.6% (inactive); in the assay with NCI-H226 lung it was -15.5% (active); with NCI-H322M lung, 74.9% (inactive); with HOP-62 NSCLC, 6.31% (active); in the assay on NCI-H460 lung it was 17% (inactive); with HOP-92 NSCLC, 23.2% (inactive). Moreover, the growth in the assay on NCI-H522 lung is -50% (active); in the assay on A549/ATCC NSCLC it was 31.6% (inactive); in the assay with 786-0 renal, 17.1% (inactive); in the assay with COLO 205 colon, 23% (inactive); in the assay on DU-145 prostate, 45% (inactive); in the assay on K-562 leukemia it was 14.8% (inactive). The growth in the assay on MALME-3M melanoma is -41.6% (active); in the assay with MDA-MB-231 breast it was -68.3% (active); in the assay on RXF 393 renal, -59% (active); in the assay with SF-268 CNS, 17.5% (inactive); in the assay on SF-295 CNS, -65.7% (active); in the assay on SF-539 CNS, -91.6% (active). The values for the growth in the assay with UACC-257 melanoma and in the assay with M14 melanoma were -45.3% (active) and -33.7% (active), respectively.
Consider `O=C(NC(=S)N1CCN(c2ncnc3c2cnn3-c2ccccc2)CC1)c1ccc(Br)cc1`, for which the growth with NCI-H23 lung is 64.4% (inactive); in the assay on NCI-H226 lung it was 60.6% (inactive); in the assay on NCI-H322M lung, 75.4% (inactive); in the assay with HOP-62 NSCLC, 37.4% (inactive); in the assay with NCI-H460 lung, 69.2% (inactive); in the assay on HOP-92 NSCLC, 47.2% (inactive). Also, the growth was 60.9% (inactive) with NCI-H522 lung; 72% (inactive) in the assay with 786-0 renal; 98.7% (inactive) in the assay with COLO 205 colon; 87.3% (inactive) in the assay on DU-145 prostate; 61.4% (inactive) in the assay with K-562 leukemia; 53.4% (inactive) in the assay on MALME-3M melanoma. Further, the growth in the assay with MDA-MB-231 breast is 75.4% (inactive); in the assay on RXF 393 renal it was 69.1% (inactive); in the assay on SF-268 CNS it was 58.5% (inactive); in the assay on SF-295 CNS, 48.3% (inactive); in the assay on SF-539 CNS, -17.5% (active); in the assay with UACC-257 melanoma, 88.7% (inactive). In the assay with M14 melanoma, the growth is 83.1% (inactive).
Turning to `COc1ccc(C2=Nc3c(N)nc(N)nc3NC(c3ccc(Oc4nc(Nc5ccc(F)cc5)nc(N(C)C)n4)c(OC)c3)C2)cc1` (stereo not drawn), the growth is 88.4% (inactive) in the assay on NCI-H23 lung; 77.4% (inactive) in the assay with NCI-H226 lung; 104% (inactive) in the assay with NCI-H322M lung; 82.5% (inactive) with HOP-62 NSCLC; 71% (inactive) in the assay with NCI-H460 lung; 16.6% (inactive) in the assay on HOP-92 NSCLC. Also, the growth in the assay with NCI-H522 lung was 88% (inactive); with A549/ATCC NSCLC, 75.5% (inactive); in the assay with 786-0 renal, 52.6% (inactive); in the assay on COLO 205 colon, 91.6% (inactive); in the assay on DU-145 prostate it was 68.8% (inactive); in the assay with K-562 leukemia it was 29.5% (inactive). In addition, the growth in the assay on MALME-3M melanoma was 83.1% (inactive); in the assay on MDA-MB-231 breast, 43.3% (inactive); in the assay with RXF 393 renal, 12.1% (inactive); in the assay with SF-268 CNS it was 61.6% (inactive); in the assay on SF-295 CNS, 85.7% (inactive); in the assay with SF-539 CNS it was 71.9% (inactive). Moreover, the growth in the assay with UACC-257 melanoma was 70.5% (inactive); in the assay on M14 melanoma, 93.4% (inactive).
As to `Cc1ccc2nc(NC(=O)Nc3cccc(Cl)c3)sc2c1`, the growth with NCI-H23 lung is 93.8% (inactive); in the assay on NCI-H226 lung, 96.4% (inactive); in the assay on NCI-H322M lung, 93.7% (inactive); in the assay with HOP-62 NSCLC, 111% (inactive); with NCI-H460 lung, 99.1% (inactive); in the assay with HOP-92 NSCLC, 119% (inactive). Besides, the growth is 94% (inactive) in the assay on NCI-H522 lung; 106% (inactive) with A549/ATCC NSCLC; 107% (inactive) in the assay with 786-0 renal; 117% (inactive) with COLO 205 colon; 118% (inactive) in the assay with DU-145 prostate; 90.3% (inactive) in the assay with K-562 leukemia. In addition, the growth with MALME-3M melanoma is 93.5% (inactive); with MDA-MB-231 breast, 92% (inactive); in the assay on RXF 393 renal it was 121% (inactive); in the assay with SF-268 CNS, 118% (inactive); in the assay on SF-295 CNS, 98.8% (inactive); in the assay on SF-539 CNS, 102% (inactive). Also, the growth is 111% (inactive) in the assay on UACC-257 melanoma and 97.6% (inactive) in the assay with M14 melanoma.
As for `C[C@@H]1[C@H]2C[C@@H](C[C@H]1NCc1nc3ccccc3n1C1CCCCCC1)C2(C)C`, the growth in the assay with NCI-H23 lung was 33% (inactive); in the assay on NCI-H226 lung, 57.2% (inactive); in the assay on NCI-H322M lung it was 95.4% (inactive); in the assay with HOP-62 NSCLC, 88.3% (inactive); with NCI-H460 lung it was 56.3% (inactive); in the assay on HOP-92 NSCLC, 28.9% (inactive). Besides, the growth with NCI-H522 lung is 22.9% (inactive); with 786-0 renal, 63.4% (inactive); in the assay with COLO 205 colon it was 58.7% (inactive); in the assay with DU-145 prostate it was 88.3% (inactive); in the assay with K-562 leukemia, 24.1% (inactive); in the assay with MALME-3M melanoma, 51.4% (inactive). Further, the growth with MDA-MB-231 breast is 77.8% (inactive); in the assay with RXF 393 renal, 19% (inactive); in the assay on SF-268 CNS, 75.6% (inactive); in the assay on SF-295 CNS it was 57.6% (inactive); in the assay on SF-539 CNS, 77.1% (inactive); with UACC-257 melanoma it was 64.7% (inactive). Besides, in the assay with M14 melanoma, the growth is 61% (inactive).
